From PubChem BioAssay
BoNT A protease: inhibitors of Botulinum neurotoxin A light chain protease; multiplex microsphere protease substrate cleavage, flow cytometry; inhibition, % at 10 µM; 0.17% of 360,000 active; AID 588499; also: plate controls were buffer without enzyme for full effect and enzyme alone for no effect
Bead autofluor: compound fluorescence in toxin protease inhibitor counterscreen | compound autofluorescence counterscreen, microsphere flow cytometry; hits give high values | fluorescence intensity (test concentration not listed) | 3.1% of 360,000 active; in the data active = fluorescence intensity above about 16000; inconclusive = no clear call, values can overlap the other calls
Anthrax LF prot: blocks Bacillus anthracis lethal factor protease; multiplex microsphere protease cleavage assay, LF; inhibition, % at 10 µM; AID 588501; 0.12% of 360,000 active; also: plate controls were buffer without enzyme for full effect and enzyme alone for no effect
BoNT F protease: BoNT F light chain protease inhibition | 0.22% of 360,000 active | Multiplex microsphere protease cleavage assay, flow cytometry | inhibition, % at 10 µM; in the data active = inhibition above about 35%, passing the limit was not always enough; inconclusive = no clear call, values can overlap the other calls; also: plate controls were buffer without enzyme for full effect and enzyme alone for no effect
SSB-PriA inh: K. pneumoniae PriA-SSBct interaction inhibition; AlphaScreen SSBct-PriA binding, biotinylated peptide; inhibition, % at 33 µM; 0.6% of 430,000 active; in the data active = inhibition mostly above about 37%, no sharp cut-off; inactive = mostly below about 20%;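 also: plate controls were negative control peptide for no effect and reference peptide for full effect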
* hit, by the source's call; ? = inconclusive; / = not tested or not shown. Hits are enriched below; roughly 3.1% of the tested compounds scored in any of these assays. Rule as the data show it, unless noted: active = inhibition above about 30%; inconclusive = no clear call, values can overlap the other calls; inactive = below that.

SMILES	BoNT A protease	Bead autofluor	Anthrax LF prot	BoNT F protease	SSB-PriA inh
Cc1sc2nc(SCC(=O)NCCO)n(C)c(=O)c2c1C	?	21991*	-10.5	0.2	8.4
O=C(CCC(=O)c1ccc(Cl)cc1)NCc1cnn2c1CCCC2	/	/	/	/	-4.0
CN(CCc1ccccn1)Cc1ccc(Cl)cc1	-0.5	20900*	-0.3	-2.7	-7.3
CC(C)OC(=O)CSc1nnc(Cc2ccccc2)n1C	-0.7	16479*	-0.8	-2.0	-2.2
CCCC(=O)Nc1ccc(Oc2ccc(NC(=O)CCC)cc2)cc1	?	19816*	-0.1	-1.5	1.1
CS(=O)(=O)N1CCC(C(=O)N2CC(=O)Nc3ccccc32)CC1	/	/	/	/	-8.0
CCn1c(=O)c(C(=O)CN2CCCc3ccccc32)c(N)n(Cc2ccccc2)c1=O	?	32189*	12.3	2.0	-7.5
CCOc1ccc(S(=O)(=O)NCCn2nc(-c3ccncc3)ccc2=O)c(OCC)c1	/	/	/	/	-14.0
COC(=O)c1ccccc1NC(=O)Cn1c(-c2nonc2N)nc2ccccc21	7.4	20173*	-6.5	7.1	-11.2
CC(C)c1ccc(-c2c(C#N)c(N)nc(SCC(=O)N3CCCCCC3)c2C#N)cc1	/	/	/	/	-13.7
COc1ccc(-c2cnc(SCC(=O)Nc3ccccc3)n2-c2ccccc2C)cc1	/	/	/	/	44.0*
Cc1ccn(CC(=O)O)c(=O)c1	?	22082*	-3.1	-1.3	-4.8
CCOc1ccccc1-n1c(CN2CCN(C(=O)c3ccco3)CC2)nc2ccccc2c1=O	-1.3	23399*	-2.7	-3.3	-10.1
Cc1ccc(N2CCN(C(=S)Nc3ccc(Cl)cc3)CC2)cc1	-1.5	3667	-3.9	15.4	-11.8
COC(=O)CSc1nnc(-c2ccncc2)o1	?	16743*	3.1	19.0	1.0
Cc1nnc(SCC(=O)Nc2ccccc2C(F)(F)F)[nH]c1=O	/	/	/	/	0.0
CCOC(=O)c1ccc(CSc2ncn[nH]2)o1	-0.4	4397	-11.4	-6.7	-1.4
CCOC(=O)C(CCSC)NC(=O)CN (stereo not drawn)	0.2	22429*	-1.0	-2.2	-15.5
O=C(NCCc1ccc(Cl)cc1)c1ncn[nH]1	-1.2	4133	-1.5	-21.0	2.4
CN(C)S(=O)(=O)c1ccc(C(=O)NNc2nc3c(F)cccc3s2)cc1	/	/	/	/	24.0
Nn1c(SCc2c(F)cccc2Cl)nncc1=O	/	/	/	/	-6.0
Cc1cc(C)c(C#N)c(SCC(=O)Nc2nsc(-c3ccc(Cl)cc3)n2)n1	/	/	/	/	-4.0
O=[N+]([O-])c1ccc(S(=O)(=O)NCC(c2ccco2)N2CCN(c3ccc(F)cc3)CC2)cc1 (stereo not drawn)	/	/	/	/	19.0
Cc1cc(NCc2ccccc2)nc(-c2ccccc2O)n1	?	20264*	-0.1	-1.6	-79.8
O=C(O)CN1CCOC1=O	/	/	/	/	-6.0
SMILES	BoNT A protease	Bead autofluor	Anthrax LF prot	BoNT F protease	SSB-PriA inh
O=[N+]([O-])c1cccc(NC(=S)N2CCOCC2)c1	-0.7	4222	0.5	1.7	-15.4
CSc1nc(N2CCN(c3ccccc3Cl)CC2)c2ccccc2n1	-0.5	5233	-5.3	-8.9	-8.7
CCOc1ccc(-c2cn[nH]c2N)cc1	-0.5	23738*	0.0	-4.1	-1.2
Cc1nnc(NC(=O)CSc2ncc(-c3ccc(Br)cc3)n2-c2ccccc2C)s1	/	/	/	/	-1.0
CCCCCn1c(SCC(=O)OCC)nc2cc(C(=O)NCc3ccco3)ccc2c1=O	-6.0	21498*	-6.0	-10.0	-0.3
c1ccc(-c2cnc(-c3ccccc3)nc2)cc1	?	7478	4.7	12.1	-5.2
CCc1ccc(/C=C2\CN(CC)Cc3c2nc2ccccc2c3C(=O)O)cc1	15.0	27805*	20.3	9.4	-0.3
COc1ncccc1C(=O)NCC(CC(=O)O)c1ccccc1 (stereo not drawn)	-1.7	16335*	-8.1	-5.6	-8.3
CCn1c(Cc2cccs2)nc2ccccc21	/	/	/	/	-4.0
COC(CNC(=O)c1ccccc1Cl)c1ccccc1C (stereo not drawn)	/	/	/	/	-22.0
COC(CNC(=O)c1ccc2c(c1)nc(C)n2-c1ccc(F)c(F)c1)OC	1.2	22581*	-2.0	4.6	-5.4
CCCC(=O)Nc1ccc(C#Cc2ccccc2)cc1	3.8	18787*	-8.4	5.3	-11.4
O=C(O)C1CC=CCC1C(=O)NCc1ccccc1 (stereo not drawn)	-0.9	22945*	-1.7	0.6	-7.5
CCOC(=O)N1CCN(C(=O)c2cn(-c3ccc(C)c(C)c3)nn2)CC1	/	/	/	/	-12.0
O=c1[nH]cc(-c2ccc(Br)cc2)n1Cc1ccccc1	-1.0	3498	6.9	-6.3	77.5*
CCOC(=O)c1nc(C)[nH]c1C(=O)OCC	?	22419*	-4.0	0.1	0.6
O=C(O)c1nc(N2CCCC2)ncc1Cl	6.9	19947*	-8.4	9.5	-4.4
CCCSc1nc2c(c(=O)[nH]c(=O)n2C)n1Cc1ccccc1	-3.0	4071	11.6	-3.2	3.6
CCc1nnc(NC(=O)CSc2ccc3nnc(CCNC(=O)c4ccc(F)cc4)n3n2)s1	/	/	/	/	-6.0
COc1cccc(C(=O)NC(=O)c2oc3ccccc3c2C(N)=O)c1OC	/	/	/	/	1.0
Cc1cccc(NC(=O)C2COCC(=O)N2Cc2ccccc2)n1 (stereo not drawn)	/	/	/	/	-4.0
COC(CNC(=O)c1ccc2c(c1)nc(C)n2-c1cccc(F)c1)OC	-5.1	21945*	1.1	-4.0	-12.4
CC(=O)Nc1ccc(NC(=O)CN(c2cccc(C(C)=O)c2)S(C)(=O)=O)cc1	-0.1	4595	-3.6	1.1	-1.3
O=C(Oc1ccc(-c2ccccc2)cc1)N1CCOCC1	?	21166*	0.3	-1.7	-16.5
Cc1cccn2c(=O)c3cc(C(N)=S)c(=N)n(CCCOC(C)C)c3nc12	41.1*	3782	-35.7	-57.0	7.2
SMILES	BoNT A protease	Bead autofluor	Anthrax LF prot	BoNT F protease	SSB-PriA inh
Cc1occc1-c1nnc(SCC(=O)Nc2nc3ccccc3s2)o1	0.9	19093*	-2.1	0.5	2.1
O=S(=O)(Nc1ccc2c(c1)nc1n2CCOC1)c1ccc(Cl)cc1	1.1	22037*	1.7	2.5	-2.3
Cc1ccc(-n2ccnc2N2CCN(C(=O)c3c(F)cccc3Cl)CC2)cc1	/	/	/	/	62.0*
CCOc1ccc(NC(=S)NC23CC4CC(CC(C4)C2)C3)cc1	-1.2	3461	5.2	?	-12.0
O=C(NNC(=O)C1COc2ccccc2O1)c1ccccc1 (stereo not drawn)	1.0	22774*	-1.9	-3.9	-7.3
COc1ccc2nc(-c3ccc(C)c(NS(=O)(=O)c4ccc(OC)c(F)c4)c3)cn2n1	/	/	/	/	-18.0
CC(=NNc1ncc(Cl)cc1Cl)c1ccccn1	/	/	/	/	46.9*
O=C(C1CC2C=CC1C2)N1CCC(Cc2n[nH]c(=O)n2-c2ccccc2F)CC1 (stereo not drawn)	/	/	/	/	4.0
Oc1c(C=C2N=c3ccccc3=N2)sc(=S)n1-c1ccccc1F	/	/	/	/	21.0
